# Reference: publication PMC8384837, “Expanding the binding specificity for RNA recognition by a PUF domain”
# Target: PUM1 PUF domain R3-LWG (Homo sapiens, UniProt Q14671 828-1176, C935L;R936W;Q939G)
# Test: yeast three-hybrid, YBZ-1, SC-Leu-His + 0.5 mM 3-AT, 4 days
# Conditions: tags: N-Gal4 AD-HA kept; label: inside an RPR1-promoter hybrid RNA with tandem MS2 sites; ssRNA
# Procedure, shortened: (§1)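 Repeat regions from input (SC-Leu) and selection (SC-Leu-His + 0.5 mM 3-AT) plates were PCR-amplified and Illumina-sequenced after four days of growth. The cells were strain YBZ-1 with a LexA–MS2 coat fusion and a HIS3 reporter, co-expressing Pumilio-1 PUF domain libraries and matching RNA elements from a centromeric plasmid. The interaction score is the log change in variant frequency from input to selection, taken in log2 with a pseudocount of 1 for absent variants.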
row,Sequence,binding signal
1,GGCUAGAACUAGUGGAUCCCCCGGCGCCCGGCGGCUCGAGCCCGGGUAAGUGUAAAUAGUCUGCAUGCCGCCGGGCGCCAUGCCUGCAGGUCGACUCUAGAAAACAUG,2.39 log2 enrichment (interaction score)
2,GGCUAGAACUAGUGGAUCCCCCGGCGCCCGGCGGCUCGAGCCCGGGUAAGUGUAAGUAGUCUGCAUGCCGCCGGGCGCCAUGCCUGCAGGUCGACUCUAGAAAACAUG,6.06 log2 enrichment (interaction score)
3,GGCUAGAACUAGUGGAUCCCCCGGCGCCCGGCGGCUCGAGCCCGGGUAAGUGUAAUUAGUCUGCAUGCCGCCGGGCGCCAUGCCUGCAGGUCGACUCUAGAAAACAUG,3.8 log2 enrichment (interaction score)

# Target: PUM1 PUF domain R4-TPC (Homo sapiens, UniProt Q14671 828-1176, N971T;H972P;Q975C)
# Test: as above
# Conditions: tags: N-Gal4 AD-HA kept; label: inside an RPR1-promoter hybrid RNA with tandem MS2 sites; ssRNA
# Procedure, shortened: as §1
row,Sequence,binding signal
1,GGCUAGAACUAGUGGAUCCCCCGGCGCCCGGCGGCUCGAGCCCGGGUAAGUGUAUAUAGUCUGCAUGCCGCCGGGCGCCAUGCCUGCAGGUCGACUCUAGAAAACAUG,5.59 log2 enrichment (interaction score)
2,GGCUAGAACUAGUGGAUCCCCCGGCGCCCGGCGGCUCGAGCCCGGGUAAGUGUAAAUAGUCUGCAUGCCGCCGGGCGCCAUGCCUGCAGGUCGACUCUAGAAAACAUG,4.17 log2 enrichment (interaction score)
3,GGCUAGAACUAGUGGAUCCCCCGGCGCCCGGCGGCUCGAGCCCGGGUAAGUGUACAUAGUCUGCAUGCCGCCGGGCGCCAUGCCUGCAGGUCGACUCUAGAAAACAUG,5.9 log2 enrichment (interaction score)
